The supplement of paper PMC12067926
Values without a mark were called inactive.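 The calls were made as follows: active = growth AUC significantly below the DMSO wells by Dunnett test; inactive = the rest.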

These compounds were tested on Pseudomonas 3 (Pseudomonas mandelii) (assay: relative growth (AUC of 72 h growth curve relative to DMSO control, dAUC) (ratio); higher = more growth (less inhibition), active = hit call of the paper). Conditions: 20 µM.
Method in brief: (§1)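 Bacterial isolates from Icelandic stream sediments and Silwood Park soil, plus whole sediment communities, were grown to carrying capacity in Luria–Bertani medium, then diluted 1:100 into 96-well plates with each chemical at 20 µM (1% DMSO). A600 was read hourly for 72 h on a plate reader, with brief shaking before each read. Relative growth (dAUC) is the spline-integrated area under the growth curve, averaged over three biological replicates and divided by the mean of the DMSO controls.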

Row | SMILES | relative growth
1 | CCCSP(=O)(OCC)Oc1ccc(Br)cc1Cl (centres undefined) | 1.1
2 | CC1(C(=O)Nc2ccc(O)c(Cl)c2Cl)CCCCC1 | 1.05
3 | C[N+](C)(C)CCCl | 1.01
4 | CCc1cnc(C2=NC(C)(C(C)C)C(=O)N2)c(C(=O)O)c1 (centres undefined) | 1.01
5 | CC[C@H](C)[C@H]1O[C@]2(C=C[C@@H]1C)C[C@@H]1C[C@@H](C/C=C(\C)[C@@H](O[C@H]3C[C@H](OC)[C@@H](O[C@H]4C[C@H](OC)[C@@H](O)[C@H](C)O4)[C@H](C)O3)[C@@H](C)/C=C/C=C3\CO[C@@H]4[C@H](O)C(C)=C[C@@H](C(=O)O1)[C@]34O)O2.CO[C@H]1C[C@H](O[C@H]2[C@H](C)O[C@@H](O[C@@H]3/C(C)=C/C[C@@H]4C[C@@H](C[C@]5(C=C[C@H](C)[C@@H](C(C)C)O5)O4)OC(=O)[C@@H]4C=C(C)[C@@H](O)[C@H]5OC/C(=C\C=C\[C@@H]3C)[C@]54O)C[C@@H]2OC)O[C@@H](C)[C@@H]1O | 1.03
6 | CCCCC(C#N)(Cn1cncn1)c1ccc(Cl)cc1 (centres undefined) | 0.993
7 | Clc1ccc(C(c2ccc(Cl)cc2)C(Cl)(Cl)Cl)cc1 | 1.02
8 | CCC(C)(C)C(=O)OC1=C(c2ccc(Cl)cc2Cl)C(=O)OC12CCCCC2 | 1.04
9 | O=C1c2ccccc2C(=O)N1SC(Cl)(Cl)Cl | 1.01
10 | Cc1nnc(-c2ccccc2)c(=O)n1N | 1.03
11 | N#Cc1c(Cl)c(Cl)c(Cl)c(C#N)c1Cl | 0.967
12 | CC(C)N(C)S(=O)(=O)NC(=O)c1cc(-n2c(=O)cc(C(F)(F)F)n(C)c2=O)c(F)cc1Cl | 1.04
13 | COC(=O)N(C(=O)N1CO[C@@]2(C(=O)OC)Cc3cc(Cl)ccc3C2=N1)c1ccc(OC(F)(F)F)cc1 | 1.04
14 | CN1COCN(Cc2cnc(Cl)s2)/C1=N\[N+](=O)[O-] | 1.05
15 | CCCN(CCC)C(=O)SCc1ccccc1 | 1.09
16 | OC(Cn1cncn1)(c1ccc(F)cc1)c1ccccc1F (centres undefined) | 1.03
17 | CC(C1CC1)C(O)(Cn1cncn1)c1ccc(Cl)cc1 (centres undefined) | 0.971
18 | COC(=O)c1ccccc1S(=O)(=O)NC(=O)Nc1nc(C)nc(OC)n1 | 0.983
19 | CN(C)C(CSS(=O)(=O)O)CSS(=O)(=O)O | 1.08

Row | SMILES | relative growth
20 | CNC(=O)c1cc(Cl)cc(C)c1NC(=O)c1cc(Br)nn1-c1ncccc1Cl | 0.958
21 | CO/C=C(/C(=O)OC)c1ccccc1Oc1cc(Oc2ccccc2C#N)ncn1 | 1.06
22 | O=C(NC(=O)c1c(F)cccc1F)Nc1ccc(OC(F)(F)C(F)OC(F)(F)F)c(Cl)c1 (centres undefined) | 0.99
23 | N#Cc1cc(Br)c(O)c(Br)c1 | 1.09
24 | CCOCN(C(=O)CCl)c1c(C)cccc1CC | 1.02
25 | CC1(C)[C@H](/C=C(\Cl)C(F)(F)F)[C@@H]1C(=O)OC(C#N)c1cccc(Oc2ccccc2)c1 (some centres undefined) | 1.05
26 | C#CCOc1ccc(CCNC(=O)C(OCC#C)c2ccc(Cl)cc2)cc1OC (centres undefined) | 1.02
27 | O=[N+]([O-])/N=C1\NCCN1Cc1ccc(Cl)nc1 | 1.04
28 | Fc1ccc(Oc2ccnc3cc(Cl)cc(Cl)c23)cc1 | 1.06
29 | CC(Oc1ccc(Oc2ncc(C(F)(F)F)cc2Cl)cc1)C(=O)O (centres undefined) | 1.05
30 | O=C(O)CNCP(=O)(O)O | 1.05
31 | C[N+]1(C)CCCCC1 | 1.02
32 | Oc1ccc(Cl)cc1Cc1cc(Cl)ccc1O | 0.8 (active)
33 | CCOP(=S)(OCC)Oc1cc(C)nc(C(C)C)n1 | 1.04
34 | CC(C)N(C(=O)COc1nnc(C(F)(F)F)s1)c1ccc(F)cc1 | 1.07
35 | CCCC1COC(Cn2cncn2)(c2ccc(Cl)cc2Cl)O1 (centres undefined) | 1
36 | Nc1c([N+](=O)[O-])ccc(Oc2ccccc2)c1Cl | 1.03
37 | COC(=O)N(OC)c1ccccc1COc1ccn(-c2ccc(Cl)cc2)n1 | 1.03

These compounds were tested on Pseudomonas 4 (Pseudomonas peli) in the same assay as above. Conditions: 20 µM.
Method in brief: as §1

Row | SMILES | relative growth
38 | CCCSP(=O)(OCC)Oc1ccc(Br)cc1Cl (centres undefined) | 0.975
39 | CC1(C(=O)Nc2ccc(O)c(Cl)c2Cl)CCCCC1 | 0.976
40 | C[N+](C)(C)CCCl | 1.04
41 | CCc1cnc(C2=NC(C)(C(C)C)C(=O)N2)c(C(=O)O)c1 (centres undefined) | 0.967
42 | CC[C@H](C)[C@H]1O[C@]2(C=C[C@@H]1C)C[C@@H]1C[C@@H](C/C=C(\C)[C@@H](O[C@H]3C[C@H](OC)[C@@H](O[C@H]4C[C@H](OC)[C@@H](O)[C@H](C)O4)[C@H](C)O3)[C@@H](C)/C=C/C=C3\CO[C@@H]4[C@H](O)C(C)=C[C@@H](C(=O)O1)[C@]34O)O2.CO[C@H]1C[C@H](O[C@H]2[C@H](C)O[C@@H](O[C@@H]3/C(C)=C/C[C@@H]4C[C@@H](C[C@]5(C=C[C@H](C)[C@@H](C(C)C)O5)O4)OC(=O)[C@@H]4C=C(C)[C@@H](O)[C@H]5OC/C(=C\C=C\[C@@H]3C)[C@]54O)C[C@@H]2OC)O[C@@H](C)[C@@H]1O | 1.02
43 | CCCCC(C#N)(Cn1cncn1)c1ccc(Cl)cc1 (centres undefined) | 0.927
44 | Clc1ccc(C(c2ccc(Cl)cc2)C(Cl)(Cl)Cl)cc1 | 0.985
45 | CCC(C)(C)C(=O)OC1=C(c2ccc(Cl)cc2Cl)C(=O)OC12CCCCC2 | 1
46 | O=C1c2ccccc2C(=O)N1SC(Cl)(Cl)Cl | 1.01
47 | Cc1nnc(-c2ccccc2)c(=O)n1N | 0.954
48 | N#Cc1c(Cl)c(Cl)c(Cl)c(C#N)c1Cl | 1
49 | CC(C)N(C)S(=O)(=O)NC(=O)c1cc(-n2c(=O)cc(C(F)(F)F)n(C)c2=O)c(F)cc1Cl | 1.02
50 | COC(=O)N(C(=O)N1CO[C@@]2(C(=O)OC)Cc3cc(Cl)ccc3C2=N1)c1ccc(OC(F)(F)F)cc1 | 1.01
51 | CN1COCN(Cc2cnc(Cl)s2)/C1=N\[N+](=O)[O-] | 0.996
52 | CCCN(CCC)C(=O)SCc1ccccc1 | 0.979
53 | OC(Cn1cncn1)(c1ccc(F)cc1)c1ccccc1F (centres undefined) | 1.02
54 | CC(C1CC1)C(O)(Cn1cncn1)c1ccc(Cl)cc1 (centres undefined) | 0.991
55 | COC(=O)c1ccccc1S(=O)(=O)NC(=O)Nc1nc(C)nc(OC)n1 | 1.08
56 | CN(C)C(CSS(=O)(=O)O)CSS(=O)(=O)O | 0.978

Row | SMILES | relative growth
57 | CNC(=O)c1cc(Cl)cc(C)c1NC(=O)c1cc(Br)nn1-c1ncccc1Cl | 1.01
58 | CO/C=C(/C(=O)OC)c1ccccc1Oc1cc(Oc2ccccc2C#N)ncn1 | 1.03
59 | O=C(NC(=O)c1c(F)cccc1F)Nc1ccc(OC(F)(F)C(F)OC(F)(F)F)c(Cl)c1 (centres undefined) | 0.961
60 | N#Cc1cc(Br)c(O)c(Br)c1 | 0.964
61 | CCOCN(C(=O)CCl)c1c(C)cccc1CC | 0.966
62 | CC1(C)[C@H](/C=C(\Cl)C(F)(F)F)[C@@H]1C(=O)OC(C#N)c1cccc(Oc2ccccc2)c1 (some centres undefined) | 0.999
63 | C#CCOc1ccc(CCNC(=O)C(OCC#C)c2ccc(Cl)cc2)cc1OC (centres undefined) | 0.992
64 | O=[N+]([O-])/N=C1\NCCN1Cc1ccc(Cl)nc1 | 1.01
65 | Fc1ccc(Oc2ccnc3cc(Cl)cc(Cl)c23)cc1 | 1.07
66 | CC(Oc1ccc(Oc2ncc(C(F)(F)F)cc2Cl)cc1)C(=O)O (centres undefined) | 1
67 | O=C(O)CNCP(=O)(O)O | 0.979
68 | C[N+]1(C)CCCCC1 | 1.05
69 | Oc1ccc(Cl)cc1Cc1cc(Cl)ccc1O | 0.674 (active)
70 | CCOP(=S)(OCC)Oc1cc(C)nc(C(C)C)n1 | 0.919
71 | CC(C)N(C(=O)COc1nnc(C(F)(F)F)s1)c1ccc(F)cc1 | 0.983
72 | CCCC1COC(Cn2cncn2)(c2ccc(Cl)cc2Cl)O1 (centres undefined) | 0.914
73 | Nc1c([N+](=O)[O-])ccc(Oc2ccccc2)c1Cl | 0.949
74 | COC(=O)N(OC)c1ccccc1COc1ccn(-c2ccc(Cl)cc2)n1 | 1
